# In PubChem BioAssay AID1159580 (chemical genetic matrix, 2015):
# About 2,000 (36%) of roughly 5,500 compounds were called active. Not shown: some 18% with an inconclusive outcome. The list shows a part of the results. Values without a mark were called inactive. No stated cut-off is given here; in the data, active means normalized growth mostly below about 0.91 (no sharp cut-off); inconclusive means no clear call, values can overlap the other calls; inactive means mostly above about 0.92.
# Assay: chemical genetic growth profiling, strain panel (AID 1159580);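 further: tested at 20 µM; growth read once vehicle control cultures reached saturation at 30 °C; 1 = growth at the plate median or of vehicle wells; lower values mean less growth of the strain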
# Conditions: S. cerevisiae deletion strains, growth OD
smiles,measurement,setting,value
CCOC(=O)C(c1ccccc1)C(Nc1ccc(Cl)c(Cl)c1)c1ccccn1 (configuration not stated),normalized growth,"locus YAL013W, strain DEP1, hits give low values",1.01
same,normalized growth,"locus YBR229C, strain ROT2, hits give low values",1.01
same,normalized growth,"locus YCL061C, strain MRC1, hits give low values",1.02
same,normalized growth,"locus YDL101C, strain DUN1, hits give low values",1.03
same,normalized growth,"locus YDR150W, strain NUM1, hits give low values",1.02
same,normalized growth,"locus YEL061C, strain CIN8, hits give low values",0.996
same,normalized growth,"locus YGR078C, strain PAC10, hits give low values",1.01
same,normalized growth,"locus YHR030C, strain SLT2, hits give low values",1.11
same,normalized growth,"locus YHR087W, strain rtc3, hits give low values",0.986
same,normalized growth,"locus YJR043C, strain POL32, hits give low values",1.03
same,normalized growth,"locus YJR075W, strain HOC1, hits give low values",1.03
same,normalized growth,"locus YKL190W, strain CNB1, hits give low values",1.01
same,normalized growth,"locus YLR039C, strain RIC1, hits give low values",1.21 [resistant] (active)
same,normalized growth,"locus YLR058C, strain SHM2 (second series), hits give low values",1.01
same,normalized growth,"locus YLR085C, strain ARP6, hits give low values",1.02
same,normalized growth,"locus YLR262C, strain YPT6, hits give low values",1.15
same,normalized growth,"locus YML094W, strain GIM5, hits give low values",1.01
same,normalized growth,"locus YMR219W, strain ESC1, hits give low values",1
same,normalized growth,"locus YMR263W, strain SAP30, hits give low values",0.985
same,normalized growth,"locus YNL128W, strain TEP1, hits give low values",1.03
same,normalized growth,"locus YNL153C, strain GIM3, hits give low values",1.01
same,normalized growth,"locus YNL298W, strain CLA4 (second series), hits give low values",1.01
same,normalized growth,"locus YNL322C, strain KRE1, hits give low values",1.01
same,normalized growth,"locus YNR030W, strain Alg12, hits give low values",1.01
same,normalized growth,"locus YPL055C, strain LGE1, hits give low values",0.995
same,normalized growth,"locus YPL241C, strain CIN2, hits give low values",1.01
same,normalized growth,"locus YPR135W, strain CTF4, hits give low values",1.01
